Measured values taken from the supplement of paper PMC12645437, “Orthogonal IMiD-Degron Pairs Induce Selective Protein Degradation in Cells” (ACS Chemical Biology, 2025).
Over roughly 8,300 sequences, “log2 fold change of degron read counts, EGFP-low vs EGFP+ sorted cells (limma voom), compound-induced degradation” has its median near -1.1; the highest 2% begin near 3.2. The sample as a whole holds a higher share of the highest values than the screen did.

Target: T1, CRBN, Q96SW2
T1 chain: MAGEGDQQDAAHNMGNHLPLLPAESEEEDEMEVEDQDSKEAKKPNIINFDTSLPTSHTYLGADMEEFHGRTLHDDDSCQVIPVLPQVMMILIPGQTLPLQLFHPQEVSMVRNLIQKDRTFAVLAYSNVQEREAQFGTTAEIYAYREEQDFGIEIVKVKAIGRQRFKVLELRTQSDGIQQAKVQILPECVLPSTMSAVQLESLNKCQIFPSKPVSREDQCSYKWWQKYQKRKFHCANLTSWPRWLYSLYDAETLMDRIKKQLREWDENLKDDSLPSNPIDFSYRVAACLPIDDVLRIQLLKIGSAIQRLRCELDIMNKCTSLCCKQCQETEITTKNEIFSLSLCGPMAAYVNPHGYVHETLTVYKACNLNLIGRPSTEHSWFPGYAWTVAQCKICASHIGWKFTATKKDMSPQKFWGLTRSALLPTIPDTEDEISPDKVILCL
Test: log2 fold change of degron read counts, EGFP-low vs EGFP+ sorted cells (limma voom), compound-induced degradation; higher = more compound-induced degradation of the degron-EGFP fusion; degrons are variants of IKZF1/3 zinc finger 2; compound dose not given here
Conditions: Jurkat, 18 h

[1] = compound: compound 19 (5-tert-butyl-thalidomide)
[2] = compound: compound 22 (5-morpholino-thalidomide)
[3] = compound: compound 33 (diphenyl IMiD analogue)
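Note: pooled lentiviral library of zinc finger degron-EGFP fusions in mCherry-positive Jurkat cells, FACS-sorted after compound exposure, with degron abundance counted by next-generation sequencing.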

B1: 46L_47L_49N_50Q_52G_53F_54M_55C_67L_, Q9UKT9 (peptide)
chain: LLCNQCGFMCTQKGNLLRHIKL
log2 fold change of degron read counts [1]: -1.85
log2 fold change of degron read counts [2]: -1.98
log2 fold change of degron read counts [3]: -1.61
log2 fold change of degron read counts (compound: thalidomide): -1.33

B2: 46F_47Y_49D_50Q_52G_53A_54Y_55F_67L_, Q9UKT9 (peptide)
chain: FYCDQCGAYFTQKGNLLRHIKL
log2 fold change of degron read counts [1]: -0.745
log2 fold change of degron read counts [2]: -1.31
log2 fold change of degron read counts [3]: -1.38
log2 fold change of degron read counts (compound: thalidomide): -2.23

B3: 46F_47D_49N_50Q_52G_53H_54Q_55F_67L_, Q9UKT9 (peptide)
chain: FDCNQCGHQFTQKGNLLRHIKL
log2 fold change of degron read counts [1]: -2.63
log2 fold change of degron read counts [2]: -3.11
log2 fold change of degron read counts [3]: -2.64
log2 fold change of degron read counts (compound: thalidomide): -2.65

B4: 46F_47D_49E_50I_52G_53A_54H_55F_67L_, Q9UKT9 (peptide)
chain: FDCEICGAHFTQKGNLLRHIKL
log2 fold change of degron read counts [1]: 3.28
log2 fold change of degron read counts [2]: 0.822
log2 fold change of degron read counts [3]: -0.326
log2 fold change of degron read counts (compound: thalidomide): 1.02

B5: 46F_47V_49E_50I_52G_53A_54H_55F_67L_, Q9UKT9 (peptide)
chain: FVCEICGAHFTQKGNLLRHIKL
log2 fold change of degron read counts [1]: 0.302
log2 fold change of degron read counts [2]: 1.59
log2 fold change of degron read counts [3]: 1.49
log2 fold change of degron read counts (compound: thalidomide): 1.95

B6: 46F_47S_49E_50I_52G_53A_54H_55F_67L_, Q9UKT9 (peptide)
chain: FSCEICGAHFTQKGNLLRHIKL
log2 fold change of degron read counts [1]: 2.47
log2 fold change of degron read counts [2]: 0.831
log2 fold change of degron read counts [3]: 0.776
log2 fold change of degron read counts (compound: thalidomide): 0.206

B7: 46F_47V_49E_50I_52G_53R_54H_55F_67L_, Q9UKT9 (peptide)
chain: FVCEICGRHFTQKGNLLRHIKL
log2 fold change of degron read counts [1]: -2.45
log2 fold change of degron read counts [2]: -1.78
log2 fold change of degron read counts [3]: -2.13
log2 fold change of degron read counts (compound: thalidomide): -0.209

B8: 46F_47T_49E_50I_52G_53H_54L_55F_67L_, Q9UKT9 (peptide)
chain: FTCEICGHLFTQKGNLLRHIKL
log2 fold change of degron read counts [1]: -2.72
log2 fold change of degron read counts [2]: -3.75
log2 fold change of degron read counts [3]: -2.61
log2 fold change of degron read counts (compound: thalidomide): -2.41
